RORgamma inh = inhibitors of mouse ROR gamma transcriptional activity. Drosophila S2 Gal4-RORgamma UAS-luciferase reporter, 20 h. 5.4% of 310,000 active. AID 2551. P51450. Potency, µM (doses to about 53.6 µM), actives largely listed as inhibitors; also: nearly all actives have a fitted effect of over 60% in size
Target sequence (P51450 whole entry, looked up, the tested form may be a part): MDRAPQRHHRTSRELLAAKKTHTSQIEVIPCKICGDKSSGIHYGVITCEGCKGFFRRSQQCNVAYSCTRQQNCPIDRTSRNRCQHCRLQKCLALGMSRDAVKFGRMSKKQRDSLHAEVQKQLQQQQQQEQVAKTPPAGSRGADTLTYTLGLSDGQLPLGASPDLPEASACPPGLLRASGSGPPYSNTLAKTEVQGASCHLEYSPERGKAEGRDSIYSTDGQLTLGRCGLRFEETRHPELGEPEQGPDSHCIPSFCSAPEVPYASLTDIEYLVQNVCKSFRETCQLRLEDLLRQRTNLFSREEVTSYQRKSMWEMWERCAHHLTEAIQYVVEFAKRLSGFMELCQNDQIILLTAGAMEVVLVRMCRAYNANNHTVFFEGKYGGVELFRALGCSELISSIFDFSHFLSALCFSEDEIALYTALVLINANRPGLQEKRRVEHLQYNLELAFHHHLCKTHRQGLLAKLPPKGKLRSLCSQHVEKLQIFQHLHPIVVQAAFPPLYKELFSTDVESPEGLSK
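Luminescence from a UAS-regulated Photinus luciferase reporter in stably transfected Drosophila Schneider cells is measured; decreased signal marks ROR gamma inhibition. Fusion expression is induced by 700 uM copper sulfate for 20 hr.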
BCR signal inh = chronic active BCR signaling inhibition; ABC-DLBCL IkBa-CBG/CBR reporter, luminescence ratio, 4 h; Potency, µM (highest dose often 46.1 µM), usual class: inhibitors; 0.05% of 340,000 active; active = well fitted inhibition curve with a large enough effect in the signal ratio, with a control signal flat, not every such curve was filed as active; inconclusive = small, poorly fitted or top-dose-only effect, or effect the other way, or a change in a side signal; the % refers to the signal ratio
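Cell line TMD8 (human ABC DLBCL), stably expressing tet-inducible CBG68-IkBa fusion and CBR; IMDM/0.5% FBS; cpd up to 46 uM; dox induction, 4 h, 37C/5% CO2; dual luminescence; green/red ratio; MG132 control.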
Giardia killer = kills Giardia lamblia; Giardia lamblia trophozoite viability; activity change, % at 7.66 µM, hits read low; 0.15% of 340,000 active; in the data active = activity change below about -80%; inconclusive = between about -30% and that limit;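 also: parasites exposed to compound for two days anaerobically before the ATP read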
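Media and compound were dispensed first, then trophozoites at 100 cells/well; plates sat 48 hrs at 37 deg C without oxygen before ATP luminescence reagent was added and read after 15-30 min at room temperature.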
MCF10A rereplic = inducers of DNA re-replication in MCF 10A breast cells; MCF 10A DNA re-replication, Hoechst nuclear intensity, 48 h; Potency, µM (series often up to 46.1 µM), actives largely listed as activators; 2.9% of 350,000 active; AID 624296; also: nearly all actives have a fitted effect of over 50% in size
SW480 rerep = inducers of DNA re-replication in SW480 colon cancer cells | Potency, µM (doses to about 46.1 µM), hits mostly activators | SW480 DNA re-replication, Hoechst DNA content imaging, 48 h | AID 624297 | 1.8% of 340,000 active; also: nearly all actives have a fitted effect of over 55% in size
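Per well, 250 cells were exposed to pinned compound for 48 hr. Nuclear DNA was visualised with Hoechst (40 min, 37 C) and total object intensity recorded by fluorescence scanning.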
Gal4-VP16 FLuc = inhibits Gal4-VP16 luciferase reporter, ROR gamma counter-screen. Drosophila S2 Gal4-VP16 UAS-luciferase, luminescence, 20 h. Potency, µM (top dose mostly 53.6 µM), usual class: inhibitors. 3.5% of 310,000 active. AID 2546;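 also: Gal4-VP16 expression switched on by copper sulfate through the metallothionein promoter; nearly all actives have a fitted effect of over 50% in size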
Numbers stand for hits; – = inactive; ? = inconclusive; · = no result shown; ! = not confirmed by another sample; [ ] = dose if it differs, or a comment. Rows were chosen to be rich in hits. Some 8.3% of all compounds tested hit in one or more screens of this group. Unless noted, calls follow the shape of the dose curve; as a rule, active = well fitted curve in the direction sought with a large enough effect; inconclusive = small, poorly fitted or top-dose-only effect, or another doubt; inactive = no such curve, though single readings can be large; an effect the other way counts as inactive or inconclusive.

SMILES | RORgamma inh | BCR signal inh | Giardia killer | MCF10A rereplic | SW480 rerep | Gal4-VP16 FLuc
Cc1ccccc1N(CC(=O)N1CCOCC1)S(C)(=O)=O | – | ? | – | – | – | ?
COc1ccc(NC(=O)COc2cc(C)cc(C)c2)cc1S(=O)(=O)N1CCCCC1 | · | – | – | 21µM | 5.8µM | ·
Cc1ccc(S(=O)(=O)N2CCN(c3ccnc(-c4cccs4)n3)CC2)cc1 | · | · | – | · | · | ·
CCc1onc(C)c1C(=O)O | – | – | – | – | – | –
COc1ccccc1CNC(=S)NCc1ccc(F)cc1 | 7.1µM | – | – | – | – | 7.9µM
CCN(CC)C(=O)Cn1cc(C(=O)C2CC2)c2ccccc21 | – | – | – | – | – | –
CC1CC(C)(C)NC(=S)N1CCCC(=O)NCc1ccccc1 (stereo not drawn) | ? | – | – | – | – | –
CC(c1ccc(F)cc1)n1c(-c2ccc3ccccc3n2)n[nH]c1=S (stereo not drawn) | 0.89µM | – | – | – | – | 3.5µM
C=CC(=O)Nc1sc2c(c1C(N)=O)CCCC2 | · | ? | – | 21µM | ? | ·
O=C(O)c1ccc(N/N=C/c2cn(Cc3ccccc3F)c3ccccc23)cc1 | – | ? | – | 20.6µM | ? | –
O=[N+]([O-])c1ccc(C2=NCCO2)cc1 | – | – | – | – | – | –
COc1cc(/C=N/NC(N)=O)ccc1OCC(=O)Nc1ccc(C)c(C)c1 | – | – | – | – | – | –
CC(=O)O/N=C/c1c(N2CCOCC2)n(C)c2ccccc12 | 6.31µM | ? | – | – | 1.84µM | 11.2µM
CCOc1ccc(C(C)NC(=S)NCc2ccc(Cl)cc2)cc1 (stereo not drawn) | 0.79µM | – | – | – | – | 13µM
COc1ccc(-c2cc(C(F)(F)F)n3ncc(C(=O)N(C)Cc4ccccc4)c3n2)cc1 | – | ? | – | ? | 23.1µM | –
O=C(c1ccc2c3c(cccc13)CC2)C1CCCN(Cc2ccccn2)C1 (stereo not drawn) | 3.5µM | – | – | ? | – | 11µM
S=C(NCCc1ccccc1)N/N=C/c1c(Cl)cccc1Cl | 10µM | ? | – | ? | – | 8.9µM
O=C(NC(=S)Nc1ccccn1)c1ccco1 | 13µM | ? | – | – | · | ?
CC(=O)c1sc2nc(C)c3c(c2c1N)CCCC3 | – | ? | – | 18µM | 15µM | –
N#CC1=C2N=C(N)c3c(sc4c3CCCCC4)N2C2=C(C(=O)CCC2)C1c1ccccc1 (stereo not drawn) | 11µM | ? | – | – | – | ?
CN(C)CCOc1ccc(C(C)(C)c2ccccc2)cc1 | – | ? | – | – | – | –
CCOC(=O)c1cnc(-n2nc(C)cc2C)nc1NNc1cc(-c2ccccc2)nc(C)n1 | 0.089µM | – | · | · | · | 0.1µM
O=C(Nc1ccc[n+](CC(=O)c2cccc3ccccc23)c1)c1ccccc1 | ? | – | – | – | ? | 11.2µM
COC(=O)[C@@H](Cc1ccccc1)NC(=O)NCCc1ccc(OC)c(OC)c1 | – | – | – | – | – | –
Cc1ccccc1Nc1c(-c2ccc(N3CCOCC3)cc2)nc2ncccn12 | – | – | ? | – | – | –[10 µM]
SMILES | RORgamma inh | BCR signal inh | Giardia killer | MCF10A rereplic | SW480 rerep | Gal4-VP16 FLuc
CN(C)c1ccc(C2(c3ccc(N(C)C)cc3)OC(=O)c3cc(N(C)C)ccc32)cc1 | – | · | · | · | · | –
CC(=O)c1cccc(NC(=O)CSc2ncc(C(=O)Nc3ccccc3)c(=O)n2C)c1 | · | – | – | ? | – | ·
c1ccc(-c2cn(-c3ccccc3)c3[n+]2CCCS3)cc1 | – | – | – | – | – | –
CC(C)n1c(=S)[nH]c2cc(Cl)ccc21 | ? | ? | – | – | – | 20µM
Cc1ccc(C)c(NC(=O)c2ccccc2NS(=O)(=O)c2cc([N+](=O)[O-])ccc2C)c1 | ? | ? | – | – | – | 14µM
N#C/C(=C/c1ccc(N2CCCCCC2)o1)c1ccc(F)cc1 | · | · | – | 3.26µM | 11.6µM | ·
COc1ccccc1CC(=O)Nc1cc2oc3ccccc3c2cc1OC | – | – | – | – | – | –
Cc1onc(NC(=O)NC(=O)c2c(Cl)cccc2Cl)c1Br | – | – | – | – | – | –
COc1ccc(C(=O)CCN2CCN(c3ccccc3OC)CC2)cc1 | – | ? | – | 2.6µM | ? | 2.8µM
CS(=O)(=O)c1ccc(C(=O)N2CCN(C(=O)c3ccco3)CC2)cc1 | · | – | – | – | – | ·
CCn1nc(NC(=O)c2ccccc2)c2cc3cccc(C)c3nc21 | – | – | – | 6.51µM | 11.6µM | –
COc1ccc(C(=O)NC(=S)NNC(=O)c2ccc(NC(=O)C(C)C)cc2)cc1 | ? | ? | – | ? | – | 15.8µM
CCCCN1CNC(=S)N(CCc2ccc(OCC)c(OCC)c2)C1 | 3.16µM | – | – | – | – | 14.1µM
CCOC(=O)c1c(NC(=O)CSc2nnc(-c3ccco3)o2)sc(C(C)=O)c1C | – | · | – | – | – | –
CCOCCCNC(=O)/C(C#N)=C/c1ccc(-c2ccc(S(=O)(=O)N3CCOCC3)cc2)o1 | – | – | – | ? | ? | –
CN1c2ccccc2C(C)(C)C12C=Nc1c(ccc3ccccc13)O2 (stereo not drawn) | ? | – | – | – | – | 20µM
C=CCn1c(NCCc2ccccc2)nc2c1c(=O)n(C)c(=O)n2C | – | – | ? | – | – | ?
O=C(O)c1ccc(N=Nc2c(O)[nH]c3ccccc23)cc1 | ? | ? | – | – | 23µM | 35µM
COc1ccc(-c2cc(=O)c3c(O)c(OC)c(OC)c(OC)c3o2)cc1 | – | · | ? | – | ? | –
Cc1ccc(C)c(-n2cc(CNCCc3cnccn3)c(-c3ccccc3)n2)c1 | – | ? | – | – | – | –
CCOc1cc(-c2cc(-c3ccc(C)cc3)nc(N)c2C#N)ccc1O | – | – | – | 20.6µM | 16.4µM | –
